Measurements as given in PubChem BioAssay (Tox21).
“And” between values parts separate entries of the source, which are not always exact repeats. Equal values may be shown once. Inconclusive results are not listed. A call without a number means that no potency is given here. Some compounds were tested as several samples or in several runs, with calls that do not always agree. The source made the active and inactive calls. Unless noted, the call rests on the fitted dose curve; in most records, active means well fitted curve in the direction sought with a large enough effect in the repeat runs; inconclusive means weak or mixed curves; inactive means no such curve, though single readings can be large; an effect the other way counts as inactive or inconclusive.

Assays:
[1] = target: Estrogen receptor beta (Homo sapiens) (UniProt Q92731); test: qHTS assay to identify small molecule agonists of the estrogen receptor beta (ER-beta) signaling pathway (AID 1259377; active means well fitted activation curve with a large enough effect in the signal ratio in the repeat runs, not every such curve was filed as active; the % refers to the signal ratio)
Chain of Estrogen receptor beta (Homo sapiens) (Q92731 whole entry, looked up): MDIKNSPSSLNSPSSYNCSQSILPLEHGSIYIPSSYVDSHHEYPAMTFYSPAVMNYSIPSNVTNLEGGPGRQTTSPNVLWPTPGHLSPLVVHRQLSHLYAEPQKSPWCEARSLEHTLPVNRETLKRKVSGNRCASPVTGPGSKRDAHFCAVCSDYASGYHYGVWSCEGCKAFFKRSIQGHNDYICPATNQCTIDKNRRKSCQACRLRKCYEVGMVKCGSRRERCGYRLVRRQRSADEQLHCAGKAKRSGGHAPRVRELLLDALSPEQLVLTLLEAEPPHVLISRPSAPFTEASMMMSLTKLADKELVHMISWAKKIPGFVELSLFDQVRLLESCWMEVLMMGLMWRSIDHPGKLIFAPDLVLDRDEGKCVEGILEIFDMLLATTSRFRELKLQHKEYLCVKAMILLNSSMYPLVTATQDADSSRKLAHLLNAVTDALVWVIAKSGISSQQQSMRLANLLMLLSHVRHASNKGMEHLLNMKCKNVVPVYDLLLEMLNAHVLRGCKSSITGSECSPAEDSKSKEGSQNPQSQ
Method in brief: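 ER-beta-UAS-bla HEK293T (GripTite) cells carrying a UAS-driven beta-lactamase reporter, in medium with 2% charcoal-stripped FBS, were exposed to compounds for 16 hr at 37C; LiveBLAzer B/G FRET substrate was then added and fluorescence read after 2 hours at room temperature.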

[2] = target: Estrogen receptor beta (Homo sapiens) (UniProt Q92731); test: qHTS assay to identify small molecule antagonists of the estrogen receptor beta (ER-beta) signaling pathway (AID 1259378; active means well fitted inhibition curve with a large enough effect in the signal ratio in the repeat runs, not every such curve was filed as active; the % refers to the signal ratio)
Method in brief: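 ER-beta-UAS-bla HEK293T (GripTite) cells in 2% charcoal-stripped FBS medium were preincubated 6 hr at 37C, dosed with compound, then stimulated with 1 nM E2 (final) for 16 hr; beta-lactamase reporter read by B/G FRET fluorescence after 2 hr substrate loading.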

[3] = qHTS assay to identify small molecule agonists of the androgen receptor (AR) signaling pathway in the presence of an antagonist - cell viability counter screen (AID 1259379);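 further: MDA-kb2 human breast cancer cells carrying an MMTV luciferase reporter; series mostly up to about 92 µM; nearly all actives have a fitted effect of over 25% in size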
Method in brief: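 Viability counter screen: CellTiter-Fluor fluorescence, measured in the same wells as the luciferase read-out. MDA-kb2 cells, 3,000/well, with nilutamide at 3.0uM final and compounds at 15 concentrations, 16 hr at 37C, 0% CO2.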

[4] = qHTS assay to identify small molecule agonists of the estrogen receptor beta (ER-beta) signaling pathway - cell viability counter screen (AID 1259380); further: nearly all actives have a fitted effect of over 30% in size
Method in brief: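 Luminescence read-out (CellTiter-Glo, 30 min, room temp) taken in the same wells as the beta-lactamase reporter assay; ER-beta-UAS-bla HEK293T cells exposed to DMSO-dissolved compounds for 16 hr at 37C in 2% charcoal-stripped FBS medium.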

[5] = qHTS assay to identify small molecule antagonists of the estrogen receptor beta (ER-beta) signaling pathway - cell viability counter screen (AID 1259382); further: series mostly up to about 92 µM; nearly all actives have a fitted effect of over 55% in size
Method in brief: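 Luminescent ATP read-out (CellTiter-Glo, 30 min, RT) taken in the same wells as the bla reporter assay. HEK293T ER-beta-UAS-bla cells in 2% charcoal-stripped FBS were exposed to compounds with 1nM E2 for 16 hr at 37C.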

[6] = target: Estrogen receptor (Homo sapiens) (UniProt P03372); test: qHTS assay to identify small molecule agonists of the estrogen receptor alpha (ER-alpha) signaling pathway in the presence of an antagonist (AID 1259383; calls by dose curve; further: top concentration of the series differs between compounds; nearly all actives have a fitted effect of over 15% in size)
Chain of Estrogen receptor (Homo sapiens) (P03372 whole entry, looked up): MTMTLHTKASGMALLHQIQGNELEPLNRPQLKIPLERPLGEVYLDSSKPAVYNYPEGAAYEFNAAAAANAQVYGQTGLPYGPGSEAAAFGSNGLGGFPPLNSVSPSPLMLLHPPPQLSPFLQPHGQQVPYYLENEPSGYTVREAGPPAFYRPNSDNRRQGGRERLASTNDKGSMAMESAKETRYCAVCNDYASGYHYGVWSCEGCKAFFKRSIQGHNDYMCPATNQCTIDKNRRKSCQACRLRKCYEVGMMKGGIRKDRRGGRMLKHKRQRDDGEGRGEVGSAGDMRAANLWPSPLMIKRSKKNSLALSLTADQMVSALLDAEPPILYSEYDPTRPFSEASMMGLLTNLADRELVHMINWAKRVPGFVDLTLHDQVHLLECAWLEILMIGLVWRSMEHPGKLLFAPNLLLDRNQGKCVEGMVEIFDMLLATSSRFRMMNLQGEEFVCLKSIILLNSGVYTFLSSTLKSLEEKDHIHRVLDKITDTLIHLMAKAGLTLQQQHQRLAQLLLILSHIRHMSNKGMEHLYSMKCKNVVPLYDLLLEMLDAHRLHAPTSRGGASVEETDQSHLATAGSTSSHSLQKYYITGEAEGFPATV
Method in brief: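 Luciferase luminescence (ONE-Glo, 30min at room temperature) measured in VM7Luc4E2 cells after 22hr compound exposure at 15 concentrations, with 10.0nM ICI-182,780 final present; cells express endogenous ER-alpha and carry four EREs upstream of luciferase.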

[7] = qHTS assay to identify small molecule agonists or antagonists of the thyroid stimulating hormone receptor (TSHR) signaling pathway - wild type cell line counter screen (AID 1259384; calls by dose curve)
Method in brief: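 Wild-type HEK293 cells were plated 18 h at 37 C/5% CO2, pin-dosed with compound plus Ro20-1724 medium, held 30 min at room temperature, then given cAMP-d2 and anti-cAMP-cryptate; fluorescence was read after 1 h. Fifteen concentrations, triplicate.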

[8] = qHTS assay to identify small molecule agonists of the estrogen receptor alpha (ER-alpha) signaling pathway in the presence of an antagonist - cell viability counter screen (AID 1259386);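 further: series mostly up to about 92 µM; cells exposed to compounds for 22 h at 37 °C before the viability read; nearly all actives have a fitted effect of over 30% in size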
Method in brief: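 Read-out: CellTiter-Fluor fluorescence after 1hr reagent incubation, measured in the same wells as the luciferase readout. VM7Luc4E2 cells were exposed to 15 compound concentrations with 10.0nM ICI-182,780 for 22hr at 37C.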

[9] = target: Progesterone receptor (Homo sapiens) (UniProt P06401); test: qHTS assay to identify small molecule agonists of the progesterone receptor (PR) signaling pathway (AID 1346784; calls by dose curve; further: nearly all actives have a fitted effect of over 30% in size)
Chain of Progesterone receptor (Homo sapiens) (P06401 whole entry, looked up): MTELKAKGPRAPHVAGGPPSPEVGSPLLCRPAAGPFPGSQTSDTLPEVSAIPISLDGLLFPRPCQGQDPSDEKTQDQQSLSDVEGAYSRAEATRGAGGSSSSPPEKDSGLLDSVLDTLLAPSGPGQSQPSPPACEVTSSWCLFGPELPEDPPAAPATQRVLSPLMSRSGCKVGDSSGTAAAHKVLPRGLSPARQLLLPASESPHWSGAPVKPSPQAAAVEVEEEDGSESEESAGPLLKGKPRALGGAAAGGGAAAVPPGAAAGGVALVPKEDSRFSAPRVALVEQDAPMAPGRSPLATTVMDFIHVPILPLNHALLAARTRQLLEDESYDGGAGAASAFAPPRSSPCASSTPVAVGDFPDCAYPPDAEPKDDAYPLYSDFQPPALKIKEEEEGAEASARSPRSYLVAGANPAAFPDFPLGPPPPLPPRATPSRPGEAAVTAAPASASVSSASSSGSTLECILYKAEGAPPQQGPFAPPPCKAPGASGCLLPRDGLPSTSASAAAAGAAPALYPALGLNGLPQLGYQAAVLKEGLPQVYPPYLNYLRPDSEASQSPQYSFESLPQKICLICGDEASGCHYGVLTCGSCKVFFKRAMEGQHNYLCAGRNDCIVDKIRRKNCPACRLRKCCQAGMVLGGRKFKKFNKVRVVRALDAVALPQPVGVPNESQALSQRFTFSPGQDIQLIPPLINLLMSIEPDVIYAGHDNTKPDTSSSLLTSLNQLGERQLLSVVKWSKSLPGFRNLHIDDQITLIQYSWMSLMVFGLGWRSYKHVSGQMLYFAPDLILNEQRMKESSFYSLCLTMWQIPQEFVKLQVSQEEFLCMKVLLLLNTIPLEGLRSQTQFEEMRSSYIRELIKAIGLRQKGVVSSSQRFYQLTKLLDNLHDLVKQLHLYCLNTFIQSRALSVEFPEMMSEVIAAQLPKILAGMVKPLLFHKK
Method in brief: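 PR-UAS-bla HEK 293T cells carrying a UAS-driven beta-lactamase reporter were seeded in medium with 2% charcoal-stripped FBS, preincubated 6 hr at 37C, then exposed to compounds in DMSO for 16 hr; agonism was read by LiveBLAzer B/G FRET fluorescence.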

[10] = target: Progesterone receptor (Homo sapiens) (UniProt P06401); test: qHTS assay to identify small molecule antagonists of the progesterone receptor (PR) signaling pathway (AID 1346795; active means well fitted inhibition curve with a large enough effect in the signal ratio in the repeat runs, not every such curve was filed as active; the % refers to the signal ratio)
Method in brief: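 PR-UAS-bla HEK293T cells carrying a UAS-driven beta-lactamase reporter were plated in medium with 2% charcoal-stripped FBS and rested 6 hr at 37C. Compounds were added with 1 nM R5020 (final) for 16 hr, then FRET substrate loaded 2 hr at room temperature.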

[11] = qHTS assay to identify small molecule antagonists of the progesterone receptor (PR) signaling pathway - cell viability counter screen (AID 1346798); further: series mostly up to about 92 µM; nearly all actives have a fitted effect of over 50% in size
Method in brief: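 PR-UAS-bla HEK293T cells in medium with 2% charcoal-stripped FBS were treated with compounds plus R5020 for 16 hr at 37C. Cell viability was then read by CellTiter-Glo luminescence after 30 min at room temperature in the same wells.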

[12] = qHTS assay to identify small molecule agonists of the progesterone receptor (PR) signaling pathway - cell viability counter screen (AID 1346799; calls by dose curve; further: nearly all actives have a fitted effect of over 45% in size; further: potency means the concentration at half of the fitted maximal effect)
Method in brief: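 PR-UAS-bla HEK293T cells, 3,000 per well in medium with 2% charcoal-stripped FBS, were preincubated 6 hr at 37C, then exposed to compounds for 16 hr; viability was read as CellTiter-Glo luminescence after 30 min at room temperature.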

[13] = target: Thyrotropin-releasing hormone receptor (Homo sapiens) (UniProt P34981); test: qHTS assay to identify small molecule antagonists of the thyrotropin-releasing hormone receptor (TRHR) signaling pathway (AID 1346877; active means well fitted inhibition curve with a large enough effect in the repeat runs, not every such curve was filed as active; further: series mostly up to about 51 µM)
Chain of Thyrotropin-releasing hormone receptor (Homo sapiens) (P34981 whole entry, looked up): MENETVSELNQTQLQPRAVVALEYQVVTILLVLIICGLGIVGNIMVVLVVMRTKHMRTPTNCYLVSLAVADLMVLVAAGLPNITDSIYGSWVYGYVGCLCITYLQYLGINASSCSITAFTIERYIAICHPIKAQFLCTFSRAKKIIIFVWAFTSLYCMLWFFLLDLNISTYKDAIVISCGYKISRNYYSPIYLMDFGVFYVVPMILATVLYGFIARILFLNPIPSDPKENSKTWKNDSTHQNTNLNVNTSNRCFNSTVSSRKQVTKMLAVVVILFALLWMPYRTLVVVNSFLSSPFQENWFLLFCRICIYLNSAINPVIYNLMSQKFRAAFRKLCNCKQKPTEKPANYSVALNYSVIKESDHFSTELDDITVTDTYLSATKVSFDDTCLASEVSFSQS
Method in brief: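 HEK293/TRHR cells, 18 h, 37 °C; Ca2+ dye 2 h; cpd 5 min RT; TRH 1 nM final; fluorescence read 3 min, 1 s intervals; 15 concs, triplicate.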

[14] = Human pregnane X receptor (PXR) small molecule agonists, qHTS cell viability counter screen (AID 1346977); further: nearly all actives have a fitted effect of over 50% in size
Method in brief: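 PXR-Luc HepG2 cells in medium with 5% charcoal-stripped FBS were pre-incubated 5hr, then exposed to compounds for 24hr at 37C. Viability was read in the same wells by CellTiter-Fluor fluorescence, reagent added after 23hr with a 1hr incubation.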

[15] = target: Thyrotropin receptor (Homo sapiens) (UniProt P16473); test: qHTS assay to identify small molecule antagonists of the thyroid stimulating hormone receptor (TSHR) signaling pathway (AID 1259385; calls by dose curve; further: nearly all actives have a fitted effect of over 20% in size)
Chain of Thyrotropin receptor (Homo sapiens) (P16473 whole entry, looked up): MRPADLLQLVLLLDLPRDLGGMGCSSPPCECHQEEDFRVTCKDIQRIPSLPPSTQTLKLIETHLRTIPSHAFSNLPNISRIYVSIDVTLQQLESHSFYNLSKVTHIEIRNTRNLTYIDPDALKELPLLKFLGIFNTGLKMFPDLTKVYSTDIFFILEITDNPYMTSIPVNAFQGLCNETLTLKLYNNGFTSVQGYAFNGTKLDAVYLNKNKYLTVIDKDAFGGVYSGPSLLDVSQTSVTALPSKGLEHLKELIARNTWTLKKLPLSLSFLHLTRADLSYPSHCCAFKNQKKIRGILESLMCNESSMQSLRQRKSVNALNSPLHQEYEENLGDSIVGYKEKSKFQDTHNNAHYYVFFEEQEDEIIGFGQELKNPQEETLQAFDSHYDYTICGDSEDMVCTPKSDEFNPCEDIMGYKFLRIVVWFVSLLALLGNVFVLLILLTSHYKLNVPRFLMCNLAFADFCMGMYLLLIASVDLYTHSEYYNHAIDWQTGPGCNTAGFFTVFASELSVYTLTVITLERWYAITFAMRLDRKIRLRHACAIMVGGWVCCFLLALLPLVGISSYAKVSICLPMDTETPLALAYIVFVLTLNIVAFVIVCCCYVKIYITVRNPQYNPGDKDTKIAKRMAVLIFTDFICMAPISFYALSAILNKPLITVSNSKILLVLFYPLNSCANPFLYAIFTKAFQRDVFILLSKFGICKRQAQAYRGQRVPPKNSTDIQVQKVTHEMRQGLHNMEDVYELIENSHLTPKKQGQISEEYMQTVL
Method in brief: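 TSHR-HEK293 cells were plated and held 18 h at 37C/5% CO2, then given compound plus Ro20-1724 and stimulated with TSH at 1.5 ng/mL final. After 30 min at room temperature, cAMP was detected with cAMP-d2/anti-cAMP-cryptate (1 h) by fluorescence.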

[16] = qHTS assay to identify small molecule antagonists of the TGF-beta/Smad signaling pathway - cell viability counter screen (AID 1346824); further: nearly all actives have a fitted effect of over 50% in size
Method in brief: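 SBE-bla HEK 293T cells were plated overnight at 37 C, then given compounds in DMSO plus TGF-beta1 (added as 0.25 ng/mL solution) for 5 hr. After the bla read, CellTiter-Glo was added to the same wells and luminescence read after 30 min at room temperature.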

[17] = qHTS assay to identify small molecule agonists of the TGF-beta/Smad signaling pathway (AID 1346859; active means well fitted activation curve with a large enough effect in the signal ratio in the repeat runs, not every such curve was filed as active; the % refers to the signal ratio; further: series mostly up to about 77 µM)
Method in brief: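 HEK 293T cells stably carrying a beta-lactamase reporter driven by the Smad binding element were seeded overnight, exposed to DMSO-dissolved compounds for 5 hr at 37 C, 5% CO2, then loaded with FRET substrate for 2 hr at room temperature.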

[18] = target: Thyrotropin-releasing hormone receptor (Homo sapiens) (UniProt P34981); test: qHTS assay to identify small molecule agonists of the thyrotropin-releasing hormone receptor (TRHR) signaling pathway (AID 1346891; calls by dose curve; further: series mostly up to about 58 µM)
Method in brief: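 TRHR-expressing HEK293 cells were plated 18 h at 37 °C/5% CO2, loaded with calcium dye 2 h at 37 °C, then given compound in DMSO; fluorescence was read kinetically for 3 min at 1 s intervals.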

[19] = qHTS assay to identify small molecule agonists of the TGF-beta/Smad signaling pathway - cell viability counter screen (AID 1346829); further: top concentration of the series differs between compounds; nearly all actives have a fitted effect of over 45% in size
Method in brief: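 In parallel with the Smad reporter read, viability of HEK 293T cells stably carrying SBE-bla is quantified by ATP luminescence following 5 hr compound treatment.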

SMILES	Potency [1]	outcome [2]	Potency [3]	Potency [4]	Potency [5]	Potency [6]	outcome [7]	Potency [8]	Potency [9]	Potency [10]	Potency [11]	Potency [12]	Potency [13]	Potency [14]	outcome [15]	outcome [16]	outcome [17]	outcome [18]	Potency [19]
O=C1CC(=O)NC(=O)N1	inactive	inactive	inactive	inactive	inactive	inactive	inactive	inactive	inactive	inactive	inactive	inactive	inactive	inactive					
CC[C@@H](CO)NC(=O)[C@@H]1C=C2c3cccc4[nH]cc(c34)C[C@H]2N(C)C1	inactive	inactive	inactive	inactive	inactive	inactive	inactive	inactive	inactive	inactive	inactive		inactive	inactive	inactive	inactive	inactive	inactive	
CN=CNc1ccc(C)cc1C	inactive	inactive	inactive	inactive	inactive	inactive	inactive	inactive		inactive	inactive	inactive		inactive	inactive	inactive	inactive		inactive
OP(O)c1ccccc1	inactive	inactive	inactive	inactive	inactive	inactive	inactive	inactive	inactive	inactive	inactive	inactive	inactive	inactive	inactive	inactive	inactive		inactive
Nc1c(Cl)c(F)nc(OCC(=O)O)c1Cl	inactive	inactive	inactive	inactive	inactive	inactive	inactive	inactive	inactive	inactive	inactive		inactive	inactive	inactive	inactive	inactive	inactive	
C/C(=N\NC(=O)Nc1cc(F)cc(F)c1)c1ncccc1C(=O)O	inactive	inactive	inactive	inactive	inactive	inactive	inactive	inactive	inactive	inactive	inactive	inactive and 68.6 µM (active)	inactive	inactive	inactive	inactive	inactive	inactive	
NCCOS(=O)(=O)O	inactive	inactive	inactive	inactive	inactive	inactive	inactive	inactive		inactive		inactive	inactive	inactive	inactive		inactive		inactive
CNC(=O)NC(O)C(Cl)(Cl)Cl (stereo unspecified)	inactive	inactive	inactive	inactive	inactive	inactive	inactive	inactive	inactive	inactive	inactive	inactive	inactive	inactive	inactive	inactive			
